In PubChem BioAssay:
Values without a mark were called inactive. For some assays here: Measured potencies and affinities stand elsewhere. Calls of active or inactive are those of the source. Unless noted, the rule behind the calls is not given here.

Key:
[1] = antimalarial activity against Dd2 strain (AID 2302;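 active = growth inhibition above 50% at the single 2 µM test dose, taken to imply half-maximal potency below 2 µM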;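 note: 0% = DMSO untreated growth and 100% = chloroquine plus artemisinin killed control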); details: P. falciparum Dd2 in RBCs, LDH growth readout, 72 h; at 2 µM; hits give high values
[2] = HepG2 cytotoxicity, primary screen, cytotoxicity control for P. falciparum antimalarial project, cell-based, ATP luminescence (AID 2303;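 active = inhibition above 50%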;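 note: 0% = DMSO wells and 100% = digitonin-killed cells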); details: HepG2 viability, 24-48 h, at 10 µM, hits give high values
[3] = target: L-lactate dehydrogenase (Plasmodium falciparum (isolate CDC / Honduras)) (UniProt Q27743); experiment: PfLDH activity inhibition – cell lysate, 3D7 strain, counter-screen for P. falciparum growth inhibition project (AID 2304);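 note: 0% = vehicle and 100% = reference inhibitor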; details: P. falciparum 3D7 crude extract, LDH APAD/NBT absorbance; at 2 µM; hits give high values
Chain of L-lactate dehydrogenase (Plasmodium falciparum (isolate CDC / Honduras)) (Q27743 whole entry, looked up): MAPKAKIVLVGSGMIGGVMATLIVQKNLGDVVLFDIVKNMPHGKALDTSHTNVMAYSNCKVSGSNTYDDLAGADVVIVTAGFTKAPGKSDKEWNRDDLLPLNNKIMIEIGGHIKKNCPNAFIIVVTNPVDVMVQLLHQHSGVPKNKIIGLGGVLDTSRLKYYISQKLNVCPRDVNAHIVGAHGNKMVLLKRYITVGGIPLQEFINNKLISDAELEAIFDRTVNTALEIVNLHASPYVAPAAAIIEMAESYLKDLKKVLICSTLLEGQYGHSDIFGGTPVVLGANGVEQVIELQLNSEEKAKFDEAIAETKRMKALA

[4] = inhibition of 3D7 malaria parasite growth – strain 3D7 (AID 2306);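 note: 0% = DMSO wells and 100% = chloroquine plus artemisinin control wells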; details: P. falciparum 3D7 erythrocytic growth, LDH absorbance, 72 h; at 2 µM; hits give high values
[5] = target: Calcium-dependent protein kinase 1 (Plasmodium falciparum (isolate 3D7)) (UniProt P62344); experiment: PfCDPK1 kinase inhibitors, biochemical, TCAMS library (AID 1159585; cut-off not given, nearly all actives have IC50 up to about 0.98 µM;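 note: inhibitors leave more ATP so luminescence rises with inhibition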); details: recombinant PfCDPK1, Kinase-Glo ATP depletion luminescence
Chain of Calcium-dependent protein kinase 1 (Plasmodium falciparum (isolate 3D7)) (P62344 whole entry, looked up): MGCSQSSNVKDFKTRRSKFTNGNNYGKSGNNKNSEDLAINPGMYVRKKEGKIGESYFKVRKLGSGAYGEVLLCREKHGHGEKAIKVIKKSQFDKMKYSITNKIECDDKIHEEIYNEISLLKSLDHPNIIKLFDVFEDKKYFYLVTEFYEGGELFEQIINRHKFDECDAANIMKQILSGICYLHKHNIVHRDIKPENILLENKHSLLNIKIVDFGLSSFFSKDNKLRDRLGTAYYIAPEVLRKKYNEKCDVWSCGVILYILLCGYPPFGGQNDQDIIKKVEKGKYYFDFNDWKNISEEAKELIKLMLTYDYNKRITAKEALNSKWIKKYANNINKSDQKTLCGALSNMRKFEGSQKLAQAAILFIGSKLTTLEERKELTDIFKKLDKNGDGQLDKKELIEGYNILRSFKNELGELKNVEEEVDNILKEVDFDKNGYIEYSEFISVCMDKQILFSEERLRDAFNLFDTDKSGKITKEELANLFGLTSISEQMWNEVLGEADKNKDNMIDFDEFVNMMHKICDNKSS

[6] = target: Plasmodium falciparum protein kinase 6 (PK6, PF3D7_1337100) (UniProt Q8IDW1); experiment: PfPK6 kinase inhibitors, biochemical, TCAMS library (AID 1159586); details: recombinant PfPK6, Kinase-Glo ATP depletion luminescence
Chain of Plasmodium falciparum protein kinase 6 (PK6, PF3D7_1337100) (Q8IDW1 1-305): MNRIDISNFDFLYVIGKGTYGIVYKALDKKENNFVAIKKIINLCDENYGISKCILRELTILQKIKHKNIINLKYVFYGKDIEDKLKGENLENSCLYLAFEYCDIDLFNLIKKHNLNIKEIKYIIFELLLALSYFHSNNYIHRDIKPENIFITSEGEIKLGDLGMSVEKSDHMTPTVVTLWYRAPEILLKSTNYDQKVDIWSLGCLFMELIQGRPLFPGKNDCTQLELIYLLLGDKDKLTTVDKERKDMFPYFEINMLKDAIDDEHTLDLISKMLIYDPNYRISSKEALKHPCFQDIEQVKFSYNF

[7] = target: Protein kinase 7 (PK7), Plasmodium falciparum 3D7 (PF3D7_0213400) (UniProt Q7YTF7); experiment: inhibition of Plasmodium PK7 catalytic activity – biochemical, TCAMS antimalarial set, Kinase-Glo luminescence (AID 1159587); details: recombinant PfPK7, Kinase-Glo ATP depletion luminescence
Chain of Protein kinase 7 (PK7), Plasmodium falciparum 3D7 (PF3D7_0213400) (Q7YTF7 1-343): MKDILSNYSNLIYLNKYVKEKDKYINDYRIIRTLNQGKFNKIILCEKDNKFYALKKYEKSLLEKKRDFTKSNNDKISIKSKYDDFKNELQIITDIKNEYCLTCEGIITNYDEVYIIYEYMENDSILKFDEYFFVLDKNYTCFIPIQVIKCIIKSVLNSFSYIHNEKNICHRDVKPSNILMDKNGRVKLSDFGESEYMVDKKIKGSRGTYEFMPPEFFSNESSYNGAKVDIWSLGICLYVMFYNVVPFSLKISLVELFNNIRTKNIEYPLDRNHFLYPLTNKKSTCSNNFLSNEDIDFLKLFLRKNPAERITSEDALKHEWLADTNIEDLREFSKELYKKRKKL

[8] = target: Calcium-dependent protein kinase 4 (Plasmodium falciparum (isolate 3D7)) (UniProt Q8IBS5); experiment: PfCDPK4 kinase inhibitors, biochemical, TCAMS library (AID 1159588; cut-off not given, nearly all actives have IC50 up to about 0.91 µM); details: recombinant PfCDPK4, Kinase-Glo ATP depletion luminescence
Chain of Calcium-dependent protein kinase 4 (Plasmodium falciparum (isolate 3D7)) (Q8IBS5 whole entry, looked up): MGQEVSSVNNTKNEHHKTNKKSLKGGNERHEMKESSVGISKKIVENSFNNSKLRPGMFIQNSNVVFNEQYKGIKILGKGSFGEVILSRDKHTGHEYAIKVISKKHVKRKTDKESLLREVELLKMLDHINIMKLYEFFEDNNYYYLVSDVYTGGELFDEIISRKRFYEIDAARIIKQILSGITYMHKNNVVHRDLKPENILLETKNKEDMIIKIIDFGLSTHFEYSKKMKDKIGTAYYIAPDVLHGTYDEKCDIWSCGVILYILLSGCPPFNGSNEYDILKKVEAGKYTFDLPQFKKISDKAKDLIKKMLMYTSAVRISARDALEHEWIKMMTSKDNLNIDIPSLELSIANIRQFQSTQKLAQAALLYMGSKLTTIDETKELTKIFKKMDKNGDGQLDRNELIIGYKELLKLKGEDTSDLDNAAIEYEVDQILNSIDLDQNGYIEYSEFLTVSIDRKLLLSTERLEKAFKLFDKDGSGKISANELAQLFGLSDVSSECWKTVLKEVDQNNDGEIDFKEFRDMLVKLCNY

Compound	growth inhibition [1]	inhibition [2]	inhibition [3] [%]	growth inhibition [4]	outcome [5]	outcome [6]	outcome [7]	outcome [8]
O=C(/C=C/c1ccc(Cl)c(Cl)c1)NCCCCCN1CCCN(C(=O)Nc2cccc(Cl)c2)CC1	2%	11%	0	102% (active)	inactive	inactive	inactive	inactive
N#Cc1ccc(NC2(C(=O)N3CCN(c4cccc(Cl)c4)CC3)CC2)c2ccccc12	66% (active)	-5%	0	94% (active)	inactive	inactive	inactive	inactive
O=C(/C=C/c1ccc(Cl)c(Cl)c1)NCCCCCN1CCC(NC(=O)Nc2ccc(Cl)cc2Cl)CC1	33%	96% (active)	-2	91% (active)	inactive	inactive	inactive	inactive
OCC(CO)(CO)NCc1ccc2c3c(cccc13)-c1ccccc1-2	76% (active)	73% (active)	0	87% (active)	inactive	inactive	inactive	inactive
COCCNCc1ccc(-c2cccc(CNC3CCN(Cc4ccccc4)CC3)c2)cc1	101% (active)	30%	0	100% (active)	inactive	inactive	inactive	inactive
Oc1ccc(C2CNCCc3c2cc(O)c(OCc2ccccc2)c3Cl)cc1 (configuration not stated)	8%	14%	5	98% (active)	inactive	inactive	inactive	inactive
Cc1[nH]c(C)c(-c2ccc(CCc3ccc(F)cc3F)cc2)c(=O)c1Br	98% (active)	-5%	-3	97% (active)	inactive	inactive	inactive	inactive
Cc1cc(C(=O)NC2CCN(Cc3ccccc3)CC2)ccc1-c1nc2cc(Cl)c(Cl)cc2[nH]1	32%	7%	0	96% (active)	inactive	inactive	inactive	inactive
O=C(/C=C/c1ccc(Cl)c(Cl)c1)NCCCCCN1CC[C@H](NC(=O)Nc2ccc(Oc3ccccc3)cc2)C1	14%	47%	-9	100% (active)	inactive	inactive	inactive	inactive
CCN(CC)CCCOC(=O)c1ccc2c(c1)-c1ccc(C(=O)OCCCN(CC)CC)c3cccc-2c13	96% (active)	22%	-3	98% (active)	inactive	inactive	inactive	inactive
O=C(Nc1ccc(-c2nc3ccccc3[nH]2)cc1)c1cncc(Br)c1	49%	35%	1	95% (active)	inactive	inactive	inactive	inactive
Nc1ncc(-c2ccc(Cl)c(Cl)c2)c(N)n1	-2%	65% (active)	-2	94% (active)	inactive	inactive	inactive	inactive
N#Cc1ccc(CN2CCC(Oc3ccc(NC(=O)c4ccco4)cc3Cl)CC2)cc1	96% (active)	7%	6	95% (active)	inactive	inactive	inactive	inactive
O=C(c1ccccc1)N1COCC(CCN2CCC(N3CCCC3)CC2)(c2ccc(Cl)c(Cl)c2)C1 (configuration not stated)	9%	18%	0	83% (active)	inactive	inactive	inactive	inactive
CN(Cc1ccc(C#N)cc1)C1CCN(c2cc(NC(=O)c3cccc(F)c3)ccn2)CC1	-9%	9%	-2	83% (active)	inactive	inactive	inactive	inactive
CN(C)CCCc1cc2c(cc1Cl)CCN2C(=O)Nc1ccc(-c2ccncc2)c2ccccc12	-2%	4%	-2	94% (active)	inactive	inactive	inactive	inactive
CNC(=S)NCc1cnc2ccccn12	-2%	-2%	3	97% (active)	inactive	inactive	inactive	inactive
N#Cc1ccc(N[C@@H](CC2CCCCC2)C(=O)NCc2cc(F)c(F)cc2F)c2ccccc12	39%	12%	-3	94% (active)	inactive	inactive	inactive	inactive
Cc1cc(N(C)CCN(C)C)nc(Nc2ccc(Cl)cc2)n1	14%	-1%	-3	92% (active)	inactive	inactive	inactive	inactive
